Source: PubChem BioAssay (Tox21)
“And” between values parts separate entries of the source, which are not always exact repeats. Equal values may be shown once. Inconclusive results are not listed. The source made the active and inactive calls. Unless noted, the call rests on the fitted dose curve; in most records, active means well fitted curve in the direction sought with a large enough effect in the repeat runs; inconclusive means weak or mixed curves; inactive means no such curve, though single readings can be large; an effect the other way counts as inactive or inconclusive.

Experiments:
[1] = qHTS assay for small molecule agonists of the p53 signaling pathway (AID 651631; calls by dose curve; further: nearly all actives have a fitted effect of over 15% in size)
Method in brief: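 p53RE-bla HCT-116 cells; compounds 16 h, 37 °C; LiveBLAzer B/G FRET substrate 2 h RT; fluorescence intensity read-out, qHTS format.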

[2] = qHTS assay for small molecules that induce genotoxicity in human embryonic kidney cells expressing luciferase-tagged ATAD5 (AID 651632); further: nearly all actives have a fitted effect of over 15% in size
Method in brief: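 A rise in luciferase signal from ATAD5-tagged HEK293T cells marks genetic stress. Cells were exposed to compounds for 16 hr at 37C, 5% CO2, then luciferase was quantified after a 30 min room-temperature incubation with Amplite.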

[3] = qHTS assay for small molecule agonists of the p53 signaling pathway - cell viability (AID 651633; calls by dose curve;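 further: p53RE-bla HCT reporter cells with a stable beta-lactamase p53 reporter; series mostly up to about 83 µM; nearly all actives have a fitted effect of over 30% in size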)
Method in brief: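 p53RE-bla cells, seeded at 4,000 per well and rested 5 h at 37 C/5% CO2, received compounds in DMSO for 16 h at 37 C. CellTiter-Glo was then added, and luminescence was read after 30 min at room temperature to gauge cytotoxicity.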

[4] = qHTS assay for small molecules that induce genotoxicity in human embryonic kidney cells expressing luciferase-tagged ATAD5 - cell viability (AID 651634; calls by dose curve; further: nearly all actives have a fitted effect of over 25% in size)
Method in brief: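 Cytotoxicity counter-readout: after 15.5 hr compound treatment at 37C, live-cell protease activity in ATAD5-luciferase HEK293T cells measured by CellTiter-Fluor fluorescence, 30 min development at 37C.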

[5] = qHTS assay for small molecule disruptors of the mitochondrial membrane potential - cell viability (AID 720634; calls by dose curve;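 further: human HepG2 liver cancer cells; series mostly up to about 83 µM; nearly all actives have a fitted effect of over 20% in size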)
Method in brief: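 Cytotoxicity was quantified from ATP content by CellTiter-Glo luminescence in the same wells as the MMP dye read-out. HepG2 (2,000 cells/well) were plated overnight and exposed to compounds for 1 hr at 37 C.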

[6] = qHTS assay for small molecule disruptors of the mitochondrial membrane potential (AID 720635); further: potency means the concentration at half of the fitted maximal effect
Method in brief: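 HepG2 cells (2,000/well) attached overnight at 37C, then took compound for 1 hr at 37C, 5% CO2. Mito-MPS dye was added for 30 min; fluorescence was read at 490/535 nm (monomers) and 540/590 nm (aggregates).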

[7] = qHTS assay to test for compound auto fluorescence at 590 nm (red) in HepG2 cells (AID 720674)
Method in brief: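 Compound auto-fluorescence is scored relative to Rose Bengal sodium, measured at 540/590 nm in live HepG2 cultures after 1 hr compound contact (37 C, 5% CO2).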

[8] = qHTS assay to test for compound auto fluorescence at 535 nm (green) in HepG2 cells (AID 720675)
[9] = qHTS assay to test for compound auto fluorescence at 460 nm (blue) in HEK293 cells (AID 720678)
Method in brief: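 Triamterene serves as the blue fluorophore standard. Compound signal at 405/460 nm is read in HEK293 wells (2,000 cells, 10% dialyzed FBS) after overnight treatment at 37C.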

[10] = qHTS assay to test for compound auto fluorescence at 590 nm (red) in HEK293 cells (AID 720679)
Method in brief: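 We plated HEK293 cells in 10% dialyzed FBS medium, let them adhere for 4-5 hr, then added 23 nL compound. Overnight at 37C and 5% CO2 preceded fluorescence measurement at 540/590nm.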

[11] = qHTS assay to test for compound auto fluorescence at 535 nm (green) in HEK293 cells (AID 720680)
[12] = qHTS assay to test for compound auto fluorescence at 460 nm (blue) in HEK293 cell free culture (AID 720681)
Method in brief: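 Test compounds were pinned into cell-free culture medium (DMEM with 10% FBS) and fluorescence was read directly at Ex/Em 405/460 nm. Signals were expressed as fluorescence equivalents of triamterene, with DMSO vehicle as control.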

[13] = qHTS assay to test for compound auto fluorescence at 535 nm (green) in HEK293 cell free culture (AID 720682)
Method in brief: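 Cell-free medium (DMEM, 10% FBS) receives compound or DMSO by pintool. Plate read directly at Ex 485/Em 535 nm. Signal converted to fluorescein equivalency.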

[14] = qHTS assay to test for compound auto fluorescence at 590 nm (red) in HEK293 cell free culture (AID 720683)
Method in brief: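 Tox21 10K library compounds were pinned into cell-free DMEM with 10% FBS and fluorescence was read at excitation 540 nm. Activity is expressed as Rose Bengal sodium equivalency.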

[15] = qHTS assay to test for compound auto fluorescence at 590 nm (red) in HepG2 cell free culture (AID 720684)
Method in brief: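 Ex 540 / Em 590 nm read of compound in cell-free MEM (10% FBS). Rose Bengal sodium reference.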

[16] = qHTS assay to test for compound auto fluorescence at 460 nm (blue) in HepG2 cell free culture (AID 720685)
Method in brief: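 Cell-free plates of MEM plus 10% FBS received 23 nL compound or DMSO vehicle; blue-channel (405/460 nm) intensity scored against triamterene as reference fluorophore.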

[17] = qHTS assay to test for compound auto fluorescence at 535 nm (green) in HepG2 cell free culture (AID 720686)
[18] = qHTS assay to test for compound auto fluorescence at 460 nm (blue) in HepG2 cells (AID 720687)
Method in brief: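 Cells (2,000/well in MEM with 10% FBS) attached overnight at 37 C, then were exposed to compound or DMSO for 1 hr at 37 C, 5% CO2. Fluorescence read at Ex/Em 405/460 nm, expressed as triamterene-equivalent signal.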

[19] = target: Glucocorticoid receptor (Homo sapiens) (UniProt P04150); experiment: qHTS assay to identify small molecule agonists of the glucocorticoid receptor (GR) signaling pathway (AID 720691; active means well fitted activation curve with a large enough effect in the signal ratio in the repeat runs, not every such curve was filed as active; the % refers to the signal ratio)
Method in brief: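 Agonist-mode qHTS in HeLa cells stably expressing a glucocorticoid-response-element beta-lactamase reporter. Fluorescence intensity read with FRET substrate (2 h, room temperature) after 18 h compound treatment at 37 C.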

[20] = target: Glucocorticoid receptor (Homo sapiens) (UniProt P04150); experiment: qHTS assay to identify small molecule antagonists of the glucocorticoid receptor (GR) signaling pathway (AID 720692; active means well fitted inhibition curve with a large enough effect in the signal ratio in the repeat runs, not every such curve was filed as active; the % refers to the signal ratio)
Method in brief: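 Inhibition of dexamethasone-driven (5 nM final) beta-lactamase expression was measured in GRE-reporter HeLa cells over 18 h at 37C. Fluorescence was read after 2 h with the B/G FRET substrate at room temperature.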
On the % scale 0 is the no-effect control and ±100 the full control effect.

Glucocorticoid receptor (Homo sapiens), sequence (P04150 whole entry, looked up): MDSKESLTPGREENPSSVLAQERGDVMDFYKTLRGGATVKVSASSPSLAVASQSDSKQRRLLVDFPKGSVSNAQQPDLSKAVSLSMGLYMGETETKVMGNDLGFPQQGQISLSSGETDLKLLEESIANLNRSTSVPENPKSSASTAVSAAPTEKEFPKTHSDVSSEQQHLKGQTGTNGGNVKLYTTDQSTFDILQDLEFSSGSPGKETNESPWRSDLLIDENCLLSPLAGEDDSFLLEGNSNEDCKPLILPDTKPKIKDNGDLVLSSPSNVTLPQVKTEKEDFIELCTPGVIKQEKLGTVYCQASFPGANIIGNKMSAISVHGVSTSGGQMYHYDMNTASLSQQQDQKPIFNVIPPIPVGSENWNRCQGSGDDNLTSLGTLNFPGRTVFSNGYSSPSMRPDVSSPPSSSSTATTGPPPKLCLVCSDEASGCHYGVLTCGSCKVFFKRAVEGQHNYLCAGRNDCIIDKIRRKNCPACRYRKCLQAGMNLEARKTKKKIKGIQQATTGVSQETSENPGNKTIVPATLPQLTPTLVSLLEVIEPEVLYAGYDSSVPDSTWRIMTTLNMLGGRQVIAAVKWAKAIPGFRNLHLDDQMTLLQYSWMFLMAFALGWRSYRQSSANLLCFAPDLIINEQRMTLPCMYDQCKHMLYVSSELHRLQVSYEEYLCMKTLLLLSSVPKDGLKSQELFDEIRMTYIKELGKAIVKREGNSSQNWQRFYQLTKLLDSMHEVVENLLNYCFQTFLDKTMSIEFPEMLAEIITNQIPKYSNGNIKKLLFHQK

COc1cc(C(=O)NCc2ccc(OCCN(C)C)cc2)cc(OC)c1OC
inactive: Potency [1] | Potency [2] | Potency [3] | Potency [4] | outcome [5] | Potency [6] | fluorescence, relative to Rose Bengal [7] 1.14% [at 18.6 µM] | fluorescence, % of fluorescein control [8] 0.0603% [at 18.6 µM] | fluorescence, % of triamterene [9] -0.345% [at 18.6 µM] | fluorescence, % of fluorescent control [10] -0.334% [at 18.6 µM] | fluorescence, % of fluorescein [11] -0.015% [at 18.6 µM] | fluorescence, % of fluorescent control [12] -0.119% [at 18.6 µM] | activity change [13] -0.0621% [at 18.6 µM] | fluorescence, % of fluorescent control [14] 0.0108% [at 18.6 µM] | fluorescence, % of Rose Bengal [15] -0.58% [at 18.6 µM] | fluorescence, % of fluorescent control [16] -0.0208% [at 18.6 µM] | fluorescence, % of fluorescein control [17] 0.123% [at 18.6 µM] | fluorescence, % of fluorescent control [18] 0.157% [at 18.6 µM] | Potency [19]

Clc1cc(Cl)c(Cl)nc1Cl
inactive: Potency [1] | Potency [2] | Potency [3] | Potency [4] | outcome [5] | Potency [6] | outcome [7] | outcome [8] | outcome [9] | outcome [10] | outcome [11] | outcome [12] | outcome [13] | outcome [14] | outcome [15] | outcome [16] | outcome [17] | outcome [18]

CC[C@H]1OC(=O)[C@H](C)[C@@H](O[C@H]2C[C@@](C)(OC)[C@@H](O)[C@H](C)O2)[C@H](C)[C@@H](O[C@@H]2O[C@H](C)C[C@H](N(C)C)[C@H]2O)[C@](C)(OC)C[C@@H](C)C(=O)[C@H](C)[C@@H](O)[C@]1(C)O
inactive: Potency [1] | Potency [2] | Potency [3] | Potency [4] | outcome [5] | Potency [6] | outcome [7] | outcome [8] | outcome [9] | outcome [10] | outcome [11] | outcome [12] | outcome [13] | outcome [14] | outcome [15] | outcome [16] | outcome [17] | outcome [18] | Potency [19] | Potency [20]

CN1CC(=O)N/C1=N/C(=O)Nc1cccc(Cl)c1
active: Potency [6] 21.1 µM and 26.6 µM
inactive: Potency [1] | Potency [2] | Potency [3] | Potency [4] | outcome [5] | outcome [7] | outcome [8] | outcome [9] | outcome [10] | outcome [11] | outcome [12] | outcome [13] | outcome [15] | outcome [16] | outcome [17] | Potency [19] | Potency [20]

O=C(c1ccccc1)C1(O)CCCCC1
inactive: Potency [1] | Potency [2] | Potency [3] | Potency [4] | outcome [5] | Potency [6] | outcome [7] | outcome [8] | outcome [9] | outcome [10] | outcome [12] | outcome [13] | outcome [14] | outcome [15] | outcome [16] | outcome [18]

COCCOC[C@H](CC1(C(=O)NC2CCC(C(=O)O)CC2)CCCC1)C(=O)Oc1ccc2c(c1)CCC2 (stereo partly specified)
inactive: Potency [1] | Potency [2] | Potency [3] | Potency [4] | outcome [5] | Potency [6] | outcome [7] | outcome [8] | outcome [9] | outcome [10] | outcome [11] | outcome [12] | outcome [13] | outcome [14] | outcome [15] | outcome [16] | outcome [17] | outcome [18] | Potency [20]

CC(C)(C)OC(=O)c1cccc(N)c1
inactive: Potency [1] | Potency [2] | Potency [3] | Potency [4] | outcome [5] | outcome [7] | outcome [8] | outcome [9] | outcome [10] | outcome [11] | outcome [12] | outcome [13] | outcome [14] | outcome [15] | outcome [16] | outcome [17] | Potency [19] | Potency [20]
active: Potency [6] 35.3 µM

c1ccc(CCc2ccccc2)cc1
inactive: Potency [1] | Potency [2] | Potency [3] | Potency [4] | outcome [5] | Potency [6] | outcome [7] | outcome [8] | outcome [9] | outcome [10] | outcome [12] | outcome [13] | outcome [14] | outcome [15] | outcome [16] | outcome [17] | outcome [18]

O=S(=O)(O)c1cccc2ccccc12
inactive: Potency [1] | Potency [2] | Potency [3] | Potency [4] | outcome [5] | Potency [6] | outcome [7] | outcome [8] | outcome [9] | outcome [10] | outcome [13] | outcome [14] | outcome [15] | outcome [16] | outcome [17] | outcome [18] | Potency [19]

CC(C)(C#N)Nc1nc(Cl)nc(NC2CC2)n1
inactive: Potency [1] | Potency [2] | Potency [3] | Potency [4] | outcome [5] | Potency [6] | outcome [7] | outcome [8] | outcome [9] | outcome [10] | outcome [11] | outcome [12] | outcome [13] | outcome [14] | outcome [15] | outcome [16] | outcome [17] | Potency [19]

C[N+](C)(CCOc1ccccc1)Cc1cccs1
inactive: Potency [1] | Potency [2] | Potency [3] | Potency [4] | outcome [5] | Potency [6] | outcome [7] | outcome [8] | outcome [9] | outcome [10] | outcome [11] | outcome [12] | outcome [13] | outcome [14] | outcome [15] | outcome [16] | outcome [18] | Potency [20]

CC(C)NNC(=O)c1ccncc1
inactive: Potency [1] | Potency [2] | Potency [3] | Potency [4] | outcome [5] | Potency [6] | outcome [7] | outcome [8] | outcome [9] | outcome [10] | outcome [11] | outcome [12] | outcome [13] | outcome [14] | outcome [15] | outcome [16] | outcome [17] | outcome [18] | Potency [19] | Potency [20]

CNCCO
inactive: Potency [1] | Potency [2] | Potency [3] | Potency [4] | outcome [5] | Potency [6] | outcome [7] | outcome [8] | outcome [10] | outcome [11] | outcome [12] | outcome [13] | outcome [14] | outcome [15] | outcome [16] | outcome [17] | outcome [18]
